Results taken from PubChem BioAssay (NCI).
Compounds without any hit were thinned out: in the full panel of roughly 83,000, 20% have a hit.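 For each line, cells grew in 96-well plates with the test compound present at a single concentration for 48 hours.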 The source made the active and inactive calls. Rule for the calls: active = growth percent below 10; inactive = the rest.

Columns and labels:
Test in all cases: NCI-60 one-dose screen, 48 h (100 = growth as untreated, 0 = no growth, -100 = all killed)
Conditions in all cases: 10 µM
SR leukemia = tested on: SR leukemia
OVCAR-8 ovarian = tested on: OVCAR-8 ovarian
OVCAR-5 ovarian = tested on: OVCAR-5 ovarian
OVCAR-4 ovarian = tested on: OVCAR-4 ovarian
SK-OV-3 ovarian = tested on: SK-OV-3 ovarian
IGROV1 ovarian = tested on: IGROV1 ovarian
OVCAR-3 ovarian = tested on: OVCAR-3 ovarian
HS 578T breast = tested on: HS 578T breast
NCI/ADR-RES ovarian = tested on: NCI/ADR-RES ovarian
T-47D breast = tested on: T-47D breast
BT-549 breast = tested on: BT-549 breast
MDA-MB-435 melanoma = tested on: MDA-MB-435 melanoma
SW-620 colon = tested on: SW-620 colon
MCF7 breast = tested on: MCF7 breast
HCT-116 colon = tested on: HCT-116 colon
HCC-2998 colon = tested on: HCC-2998 colon
KM12 colon = tested on: KM12 colon

Measured: growth

c1cncc(-c2csc(-c3c[nH]c4ccccc34)n2)c1
inactive: SR leukemia 70% | OVCAR-8 ovarian 95.8% | OVCAR-5 ovarian 95.6% | OVCAR-4 ovarian 79.1% | SK-OV-3 ovarian 79.3% | IGROV1 ovarian 68.8% | OVCAR-3 ovarian 85.6% | HS 578T breast 90.6% | NCI/ADR-RES ovarian 94.7% | T-47D breast 64.1% | BT-549 breast 89.2% | MDA-MB-435 melanoma 86.9% | SW-620 colon 102% | MCF7 breast 77.3% | HCT-116 colon 82.6% | HCC-2998 colon 107% | KM12 colon 81.8%

COc1ccc(-c2nn(-c3cccc(Cl)c3)cc2/C=C2\NC(=S)N(c3ccc(Cl)cc3)C2=O)cc1
inactive: OVCAR-8 ovarian 21.9% | OVCAR-5 ovarian 53.7% | HS 578T breast 25.8% | T-47D breast 11.9% | SW-620 colon 40.8% | MCF7 breast 19.3% | HCC-2998 colon 23.2% | KM12 colon 26.6%
active: SR leukemia -69.6% | OVCAR-4 ovarian -62.1% | SK-OV-3 ovarian -47.8% | IGROV1 ovarian -16.2% | OVCAR-3 ovarian 0.69% | NCI/ADR-RES ovarian 7.34% | BT-549 breast -13% | MDA-MB-435 melanoma 7.26% | HCT-116 colon 0.814%

COc1ccc(-c2cc(-c3ccc(OC)c(OC)c3)nc(SCCCC(=O)NO)n2)cc1
active: SK-OV-3 ovarian -21.3% | IGROV1 ovarian -25.1% | OVCAR-3 ovarian -24% | HS 578T breast 4.08% | NCI/ADR-RES ovarian -34.7% | T-47D breast 4.26% | BT-549 breast 8.08% | MDA-MB-435 melanoma 1.23% | SW-620 colon 2.56% | MCF7 breast -22% | HCT-116 colon 0.272% | HCC-2998 colon -15.7%
inactive: SR leukemia 15.1% | OVCAR-8 ovarian 10.4% | OVCAR-5 ovarian 15.9% | OVCAR-4 ovarian 13.1% | KM12 colon 15.7%

COc1ccc(-c2cc(-c3ccc(Cl)cc3)nc(SCCCC(=O)NO)n2)cc1
inactive: SR leukemia 22.8% | OVCAR-5 ovarian 24.5% | OVCAR-4 ovarian 18.2% | HS 578T breast 37.9% | BT-549 breast 26.1% | MDA-MB-435 melanoma 18.1% | SW-620 colon 14.2% | KM12 colon 18%
active: OVCAR-8 ovarian 8.07% | SK-OV-3 ovarian 5.99% | IGROV1 ovarian 2.96% | OVCAR-3 ovarian -1.93% | NCI/ADR-RES ovarian -33.6% | T-47D breast 8.24% | MCF7 breast 0.343% | HCT-116 colon 8.41% | HCC-2998 colon -10%

O=C1CCn2c1c(O)c1ccccc1c2=O
inactive: SR leukemia 95.1% | OVCAR-8 ovarian 103% | OVCAR-5 ovarian 114% | OVCAR-4 ovarian 104% | SK-OV-3 ovarian 103% | IGROV1 ovarian 116% | OVCAR-3 ovarian 118% | HS 578T breast 93.6% | NCI/ADR-RES ovarian 103% | T-47D breast 94.5% | BT-549 breast 113% | MDA-MB-435 melanoma 99.5% | SW-620 colon 101% | MCF7 breast 94.8% | HCT-116 colon 107% | HCC-2998 colon 109% | KM12 colon 109%

COc1ccc(-c2nn(-c3cccc(Cl)c3)cc2-c2c(C#N)c(=O)n3[nH]c(-c4ccc(C)cc4)nc3c2C#N)cc1
inactive: OVCAR-8 ovarian 14.3% | OVCAR-5 ovarian 87% | OVCAR-4 ovarian 57.1% | SK-OV-3 ovarian 55.7% | IGROV1 ovarian 38.5% | OVCAR-3 ovarian 97% | HS 578T breast 43.4% | NCI/ADR-RES ovarian 51.2% | T-47D breast 55.6% | BT-549 breast 43.4% | MDA-MB-435 melanoma 10.8% | MCF7 breast 21.2% | HCC-2998 colon 52.2% | KM12 colon 55.1%
active: SR leukemia 1.64% | SW-620 colon -21% | HCT-116 colon 9.86%

C=CCn1c(SCC(=O)Nc2ccc(C(=O)/C=C/c3ccc(Cl)cc3)cc2)nnc1-c1cc(-c2ccccc2)nc2ccccc12
inactive: OVCAR-8 ovarian 26.4% | OVCAR-5 ovarian 90.4% | OVCAR-4 ovarian 44.1% | SK-OV-3 ovarian 100% | OVCAR-3 ovarian 63.7% | HS 578T breast 86.3% | NCI/ADR-RES ovarian 78.9% | T-47D breast 84.6% | BT-549 breast 64.2% | MDA-MB-435 melanoma 77.9% | MCF7 breast 12.2% | HCC-2998 colon 87.4% | KM12 colon 76.5%
active: SR leukemia 6.5% | IGROV1 ovarian -62% | SW-620 colon 5.4% | HCT-116 colon -22.9%

COc1ccc(-c2nn(-c3cccc(Cl)c3)cc2-c2cc(-c3ccccc3)nc(N)n2)cc1
active: HCT-116 colon 5.52%
inactive: SR leukemia 11.3% | OVCAR-8 ovarian 67.9% | OVCAR-5 ovarian 59% | OVCAR-4 ovarian 56.1% | SK-OV-3 ovarian 98.5% | IGROV1 ovarian 83.7% | OVCAR-3 ovarian 72.2% | HS 578T breast 62% | NCI/ADR-RES ovarian 53.3% | T-47D breast 46.5% | BT-549 breast 73% | MDA-MB-435 melanoma 57% | SW-620 colon 45.3% | MCF7 breast 12.9% | HCC-2998 colon 21.9% | KM12 colon 31.8%

COc1cc2c3c(n([C@@H]4CCOC4)c(=O)c2cc1OC)-c1cc2c(cc1C3=O)OCO2
inactive: SR leukemia 15.1% | OVCAR-8 ovarian 36.7% | OVCAR-5 ovarian 77% | OVCAR-4 ovarian 72.2% | SK-OV-3 ovarian 24.7% | IGROV1 ovarian 67.8% | OVCAR-3 ovarian 52.3% | HS 578T breast 109% | NCI/ADR-RES ovarian 30.1% | T-47D breast 21.7% | BT-549 breast 46.2% | MDA-MB-435 melanoma 62.7% | SW-620 colon 50.2% | MCF7 breast 13.5% | HCT-116 colon 27.1% | HCC-2998 colon 70.9% | KM12 colon 62.4%

COc1ccc(C(=O)CSc2nc(-c3cc(OC)ccc3OC)cc(-c3ccc(OC)cc3)c2C#N)cc1
inactive: SR leukemia 90.1% | OVCAR-8 ovarian 105% | OVCAR-5 ovarian 85.8% | OVCAR-4 ovarian 98.1% | SK-OV-3 ovarian 87.1% | IGROV1 ovarian 102% | OVCAR-3 ovarian 97% | HS 578T breast 103% | NCI/ADR-RES ovarian 45.1% | T-47D breast 85.7% | BT-549 breast 89.9% | MDA-MB-435 melanoma 100% | SW-620 colon 110% | MCF7 breast 101% | HCT-116 colon 94% | HCC-2998 colon 108% | KM12 colon 92.1%

Cc1ccc(C(=O)/C=C/c2ccccc2)s1
inactive: SR leukemia 88.3% | OVCAR-8 ovarian 111% | OVCAR-5 ovarian 110% | OVCAR-4 ovarian 133% | SK-OV-3 ovarian 130% | IGROV1 ovarian 79.4% | OVCAR-3 ovarian 89.6% | HS 578T breast 106% | NCI/ADR-RES ovarian 113% | T-47D breast 141% | BT-549 breast 99% | MDA-MB-435 melanoma 98.5% | SW-620 colon 100% | MCF7 breast 40% | HCT-116 colon 60.4% | HCC-2998 colon 101% | KM12 colon 92.8%

Nc1ccccc1NC(=O)c1ccc(CCCC(=O)Nc2ccc(C3CC3N)cc2)cc1 (centres undefined)
active: T-47D breast 7.85% | HCT-116 colon 8.68%
inactive: SR leukemia 31.5% | OVCAR-8 ovarian 17.3% | OVCAR-5 ovarian 33.1% | OVCAR-4 ovarian 49.7% | SK-OV-3 ovarian 32.4% | IGROV1 ovarian 44.3% | OVCAR-3 ovarian 25.4% | HS 578T breast 36.7% | NCI/ADR-RES ovarian 98.6% | BT-549 breast 47.4% | MDA-MB-435 melanoma 18% | SW-620 colon 14.9% | MCF7 breast 17.7% | HCC-2998 colon 19.5% | KM12 colon 45.2%

c1cnc2[nH]cc(-c3nc(-c4ccsc4)cs3)c2c1
inactive: SR leukemia 87.7% | OVCAR-8 ovarian 96.9% | OVCAR-5 ovarian 111% | OVCAR-4 ovarian 93% | SK-OV-3 ovarian 92.8% | IGROV1 ovarian 70.8% | OVCAR-3 ovarian 84.2% | HS 578T breast 87.5% | NCI/ADR-RES ovarian 101% | T-47D breast 66.1% | BT-549 breast 96.1% | MDA-MB-435 melanoma 98.3% | SW-620 colon 111% | MCF7 breast 57.7% | HCT-116 colon 89.9% | HCC-2998 colon 115% | KM12 colon 88.9%

COc1ccc(-c2nn(-c3cccc(Cl)c3)cc2-c2nc(N)[nH]c(=O)c2C#N)cc1
inactive: SR leukemia 19.3% | OVCAR-8 ovarian 96.4% | OVCAR-5 ovarian 94.3% | OVCAR-4 ovarian 85.7% | SK-OV-3 ovarian 90% | IGROV1 ovarian 61% | OVCAR-3 ovarian 106% | HS 578T breast 76.6% | NCI/ADR-RES ovarian 66.3% | T-47D breast 58.7% | BT-549 breast 64% | SW-620 colon 83.2% | MCF7 breast 51% | HCT-116 colon 58% | HCC-2998 colon 80.9% | KM12 colon 56%
active: MDA-MB-435 melanoma 2.16%

COc1cc2c3c(n([C@H]4CCOC4)c(=O)c2cc1OC)-c1cc2c(cc1C3=O)OCO2
inactive: SR leukemia 13.6% | OVCAR-8 ovarian 35.2% | OVCAR-5 ovarian 71.6% | OVCAR-4 ovarian 70.9% | SK-OV-3 ovarian 24.6% | IGROV1 ovarian 62% | OVCAR-3 ovarian 46.9% | HS 578T breast 107% | NCI/ADR-RES ovarian 27.5% | T-47D breast 11.8% | BT-549 breast 48.2% | MDA-MB-435 melanoma 59.3% | SW-620 colon 46.2% | MCF7 breast 14.2% | HCT-116 colon 31% | HCC-2998 colon 70.5% | KM12 colon 57.1%

COc1ccc(-c2nn(-c3cccc(Cl)c3)cc2-c2c(C#N)c(=O)n3[nH]c(-c4ccccc4)nc3c2C#N)cc1
inactive: SR leukemia 71.2% | OVCAR-8 ovarian 110% | OVCAR-5 ovarian 106% | OVCAR-4 ovarian 97.3% | SK-OV-3 ovarian 102% | IGROV1 ovarian 108% | OVCAR-3 ovarian 109% | HS 578T breast 101% | NCI/ADR-RES ovarian 93% | T-47D breast 73.9% | BT-549 breast 84.4% | MDA-MB-435 melanoma 91.1% | SW-620 colon 108% | MCF7 breast 63.4% | HCT-116 colon 87.3% | HCC-2998 colon 108% | KM12 colon 94%

O=C(CCCSc1nc(-c2ccc(Cl)cc2)cc(-c2ccc(Cl)cc2)n1)NO
inactive: OVCAR-8 ovarian 13.7% | OVCAR-5 ovarian 18% | OVCAR-4 ovarian 19.2% | SK-OV-3 ovarian 14.2% | IGROV1 ovarian 24.8% | HS 578T breast 53.5% | T-47D breast 24.6% | BT-549 breast 31.9% | MDA-MB-435 melanoma 24% | SW-620 colon 23.9% | HCT-116 colon 11.5% | KM12 colon 26.3%
active: SR leukemia 7.59% | OVCAR-3 ovarian 5.4% | NCI/ADR-RES ovarian -28.7% | MCF7 breast 2.7% | HCC-2998 colon 7.09%
